Reference: PubChem BioAssay (NCI)
The panel holds about 79,000 compounds, 15% with a hit somewhere; the sample as a whole holds those more often. Unmarked numbers belong to inactive results. Activity calls are given as the source filed them. No stated cut-off is given here; in the data, active means growth inhibition above about 70%; inactive means the rest.

Assay: NCI Yeast Anticancer Drug Screen. Data for the mlh1 rad18 strain (AID 175)
Conditions: S. cerevisiae mlh1 rad18 strain growth inhibition; at 50.0 µM; hits give high values
How it was run: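 Inhibition values reflect reduced growth of mutant yeast versus vehicle-treated controls following compound exposure; the mutations affect DNA damage repair.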
For `C#CC(C)(C)OC(=O)Nc1cccc(Cl)c1`, the growth inhibition was 10.7%.
Work on `CCCCCCCCCCCCCC(=O)OCC(CCS(=O)(=O)O[C@H]1CC[C@@]2(C)C(=CC[C@@H]3C2CC[C@]2(C)C(=O)CCC32)C1)OC(=O)CCCCCCCCCCCCC` (stereo not given in full) yielded a growth inhibition of -23.6%.
For `C=CCc1oc(C)nc1CCCC`, the growth inhibition was 23.3%.
`O=C(/C=N\O)c1ccccc1[N+](=O)[O-]` showed a growth inhibition of -19.1%.
In the case of `OC1CCC(c2ccccc2)CC1` (stereo not given), the growth inhibition is reported as 7.35%.
With `C=C1CC[C@@H]2C(C)(C)CCC[C@@]2(C)[C@@H]1Cc1cc(O)ccc1O` the growth inhibition was 87.5% (active).
Work on `Cc1ccc(N=Nc2ccc(C)cc2NC(=O)Nc2cc(C)ccc2C)cc1` yielded a growth inhibition of -10.4%.
Molecule `Cc1ccc(N2C(=O)CS/C2=C(\C#N)c2nc3ccccc3[nH]2)cc1` has a growth inhibition of -40.2%.
With `Cc1cc(Cl)ccc1OCC(=O)OCC(C)(C)[N+](=O)[O-]` the growth inhibition was 33.7%.
`CCOC(=O)C(=[N+]=[N-])C(=O)c1cc2ccccc2oc1=O` gave a growth inhibition of 22.2%.
In the case of `CC(C)C(CC1CCCCC1)C(C)O` (stereo not given), the growth inhibition is reported as -17.6%.
For `Cc1ccc(-n2nc3c(c(C#N)c2=O)-c2ccccc2C3=O)cc1`, the growth inhibition was -14.3%.
`CS(=O)(=O)OCC(Cc1ccccc1)N1C(=O)c2ccccc2C1=O` (stereo not given) showed a growth inhibition of 34.1%.
Work on `C/C(CCc1ccccc1)=N\Nc1ccc([N+](=O)[O-])cc1[N+](=O)[O-]` yielded a growth inhibition of -19.4%.
`Cc1cc(=O)n(C)c2ccc(N)cc12` gave a growth inhibition of 1.85%.
`c1ccc(C2=NC3CCCCC3S2)cc1` (stereo not given) gave a growth inhibition of -2.75%.
With `O=C1OC(c2ccccc2)=CC1(Cc1ccccc1)Cc1ccccc1` the growth inhibition was -5.15%.
Molecule `COc1ccccc1C(=O)N/N=C/c1ccccc1Cl` has a growth inhibition of 30.1%.
Work on `c1cc(OCC2CO2)ccc1OCC1CO1` (stereo not given) yielded a growth inhibition of 49.4%.
With `C[C@@]1(NC(=O)Cc2ccccc2)C(=O)N2CCS[C@@]21c1ccccc1` the growth inhibition was 1.95%.
For `N#CC(CN1CCOCC1)[N+](=O)[O-]` (stereo not given), the growth inhibition was -13.6%.
Molecule `COC1NC(=O)Oc2ccccc21` (stereo not given) has a growth inhibition of -19.4%.
`C/C(CC(=O)Nc1cccc([N+](=O)[O-])c1)=N\NC(=O)CC#N` showed a growth inhibition of 2.35%.
With `O=C1OC(c2ccccc2)(c2ccc(Cl)cc2)CC1/C=C(\c1ccccc1)c1ccc(Cl)cc1` (stereo not given) the growth inhibition was 3.65%.
For `CO/C=C/c1cc2c(cc1Br)OCO2`, the growth inhibition was 12.3%.
Molecule `C=C1C(=O)O[C@H]2[C@H]1CC(=O)/C(C)=C/CC[C@@]1(C)O[C@@H]21` has a growth inhibition of 7%.
For `COc1ccc(C2SC(N)=Nc3c2c(C)nn3C(=O)c2ccc(Cl)cc2)cc1` (stereo not given), the growth inhibition was 7.8%.
Molecule `OCc1ccc2[n+](c1)CCC1c3ccccc3NC21` (stereo not given) has a growth inhibition of -6.45%.
Molecule `N#Cc1c(-c2ccccc2)cc(-c2ccccc2)[nH]c1=O` has a growth inhibition of 22.9%.
In the case of `CC(=O)c1cc(-c2ccccn2)c(=O)n2ccccc12`, the growth inhibition is reported as -4%.
With `CC(=O)NC(=O)NC1=NCCC(=O)N1CCc1c[nH]c2ccccc12` the growth inhibition was 7.2%.
`COC(=NC(C)C)NC(C)C` showed a growth inhibition of 14.4%.
Molecule `NC(Cc1c[nH]c2ccc(F)cc12)C(=O)O` (stereo not given) has a growth inhibition of 4.15%.
`COC(=O)c1cc(-c2ccc(OC)cc2)[nH]c(=O)c1C#N` gave a growth inhibition of 27.9%.
For `CCCCCCCCCCCCCCCCCCCCCCCCCCCCCCCCCCCCSC(=N)N`, the growth inhibition was 12.8%.
`c1cc2nc(c1)CSCCCCCCCSC2` gave a growth inhibition of 23.2%.
In the case of `COC(=O)COc1cc2c(cc1C(C)c1ccc(O)cc1)OCO2` (stereo not given), the growth inhibition is reported as 98.7% (active).
`O=C(O)c1cc2cc(O)ccc2[nH]1` gave a growth inhibition of -5.25%.
`COc1cc(/C=C/C(=O)c2sc(-n3nc(-c4ccccc4)cc3-c3ccccc3)nc2C)ccc1O` gave a growth inhibition of -10%.
For `CCCCCCCCS(=O)(=O)N(C)C`, the growth inhibition was -15.2%.
